This is an account of results in PubChem BioAssay (NCATS).

Test [1] addresses Cytochrome P450 1A2 (Homo sapiens) (UniProt P05177). The test can be described thus: p450-cyp1a2 (AID 410; calls by dose curve; further: potency means the concentration at half of the fitted maximal effect;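 on activity change, negative = inhibition: -100% = full effect of reference inhibitor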). An outline of the steps: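 Read-out is luminescence from luciferin produced by CYP1A2 demethylation of Luciferin-ME (100uM, at Km). Detection reagent stopped the 60 min NADPH-dependent reaction; signals were normalized to 57 uM furafylline.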
A short description of test [2]: NFAT Signaling Pathway (AID 444).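 Further: carbachol stimulus at about its EC50 of 1 µM final; on the % scale 0 is the no-effect control and ±100 the full control effect.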 The note with it: Jurkat NFAT-bla M1, carbachol, beta-lactamase ratio, 5 h; at 17.2 µM (top of the series). An outline of the steps: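 Jurkat cells carrying an NFAT-driven β-lactamase reporter and co-transfected muscarinic M1 receptor were treated with compound plus carbachol (1 uM final, an EC50 level) for 5 h at 37 °C. CCF4 loading followed for 1 h at RT; 460/530 nm ratio gave %activity.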

Test [3] is described as follows: Stat Signaling Pathway (AID 446).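 Further: ME-180 cervical cancer cells given 40 pM IL-6 alongside compound; SIE-controlled beta-lactamase reporter measured as 460/530 nm FRET emission ratio; on the % scale 0 is the no-effect control and ±100 the full control effect.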 A digest of the protocol: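 Emission at 460 and 530 nm (excitation 405 nm) reports SIE-controlled beta-lactamase in ME-180 cells. Cells received compound with 40 pM IL-6 for 5 hrs at 37 C; data scaled between 300 pM IL-6 and 125 nM JAK-inhibitor controls.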
The target in test [4] is Glucocorticoid receptor (Homo sapiens) (UniProt P04150). The test can be described thus: GR-GFP Redistribution (AID 450;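 active means compounds whose dose series gives a full or clear partial fitted curve of increased nuclear translocation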; further: potency means the concentration at half of the fitted maximal effect). As to conditions: U2OS GR-GFP nuclear translocation, laser cytometry, 2 h.
Sequence of Glucocorticoid receptor (Homo sapiens) (P04150 whole entry, looked up, the tested form may be a part): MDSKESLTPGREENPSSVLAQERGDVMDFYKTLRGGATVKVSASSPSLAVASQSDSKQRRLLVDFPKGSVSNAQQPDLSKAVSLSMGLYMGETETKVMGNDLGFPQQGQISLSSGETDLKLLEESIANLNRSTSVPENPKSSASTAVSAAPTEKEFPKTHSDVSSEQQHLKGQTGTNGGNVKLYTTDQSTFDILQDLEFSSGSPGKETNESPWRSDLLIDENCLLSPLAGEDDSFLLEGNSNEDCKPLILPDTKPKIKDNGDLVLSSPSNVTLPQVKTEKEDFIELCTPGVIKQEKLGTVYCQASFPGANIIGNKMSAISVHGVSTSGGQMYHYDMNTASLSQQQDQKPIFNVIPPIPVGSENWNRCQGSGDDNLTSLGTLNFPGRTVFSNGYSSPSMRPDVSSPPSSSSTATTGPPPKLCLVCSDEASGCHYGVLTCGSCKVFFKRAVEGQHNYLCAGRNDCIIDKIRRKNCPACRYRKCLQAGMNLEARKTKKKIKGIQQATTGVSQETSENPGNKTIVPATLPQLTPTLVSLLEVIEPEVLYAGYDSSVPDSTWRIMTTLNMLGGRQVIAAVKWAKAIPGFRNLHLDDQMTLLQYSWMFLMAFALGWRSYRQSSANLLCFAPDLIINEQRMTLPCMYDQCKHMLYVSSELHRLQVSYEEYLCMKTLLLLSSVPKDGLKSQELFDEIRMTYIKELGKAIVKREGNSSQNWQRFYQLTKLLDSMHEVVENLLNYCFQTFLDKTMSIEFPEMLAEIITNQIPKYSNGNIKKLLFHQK
Test [5] has as its target Mitogen-activated protein kinase 10 (Mus musculus) (UniProt Q61831). The test can be described thus: JNK3 AlphaScreen Assay (AID 530).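 Further: kinase came from lysate of stimulated human HepG2 cells; signal reports phosphorylation of biotinylated GST-cJun 1-79 at Ser73 with 10 µM ATP; on the % scale 0 is the no-effect control and ±100 the full control effect.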 A digest of the protocol: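 Biotinylated GST-cJun(1-79) served as substrate for JNK3 in HepG2 lysates stimulated with IL-1beta and TNF-alpha. ATP was 10 uM final, pH 7.6. Ser73 phosphorylation was quantified by AlphaScreen (680 nm excitation).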
A general note: Alpha assays give light when donor and acceptor beads are brought close together.

The target in test [6] is 3',5'-cyclic-AMP phosphodiesterase 4B (Homo sapiens) (UniProt Q07343). Nature of the test: qHTS Assay for Inhibitors of PDE-IV (AID 607; active means well fitted activation curve with a large enough effect in the main read-out, with a control signal flat, not every such curve was filed as active; further: % of control where 0% means no effect). An outline of the steps:
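The readout is membrane depolarisation from a cAMP-sensing CNG channel, detected with a potential dye at ex 535/em 590. Cells were HEK293-derived (endogenous PDE-IV) at 1000 cells/well, titrated up to 22.9 uM final.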
A general note: qHTS replaces the single test concentration by a dilution series.

Test [7] is described as follows: qHTS Assay for Lipid Storage Modulators (AID 1519; calls by dose curve). The note with it: Drosophila S3 cells, BODIPY lipid droplet/cell ratio, laser cytometry, cells loaded with oleic acid; for activity change, negative = inhibition: at 25.7 µM (top of the series). An outline of the steps: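 Cells seeded at 5,000 per well were treated with compounds over a concentration series and loaded with oleic acid (400 uM, as added). Lipid droplet fluorescence (488 nm excitation, 500-530 nm channel) was read by laser-scanning cytometry and normalized to 20 uM Triacsin C.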

Test [8] deals with Ubiquitin carboxyl-terminal hydrolase 1 (Homo sapiens) (UniProt O94782). The test can be described thus: Inhibitors of USP1/UAF1: Pilot qHTS (AID 504865; active means well fitted curve in the direction sought with a large enough effect; an effect the other way counts as inactive or inconclusive; further: nearly all actives have a fitted effect of over 35% in size; further: potency means the concentration at half of the fitted maximal effect). A digest of the protocol:
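Kinetic fluorescence assay: 1nM USP1/UAF1, 15 min compound preincubation, then 150nM Ub-Rho; 480/540 nm.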

For test [9], the target named is Glucocorticoid receptor (Homo sapiens) (UniProt P04150). The test can be described thus: GR-EFC Redistribution (AID 451; calls by dose curve; further: potency means the concentration at half of the fitted maximal effect). As to conditions: CHO-K1 GR-EFC translocation, beta-gal luminescence, 2 h. An outline of the steps:
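CHO-K1 cells stably expressing nuclear-localized β-gal enzyme acceptor and GR fused C-terminally to the enzyme donor fragment; ligand-driven nuclear translocation restores β-gal by complementation. Compounds titrated up to 46 uM final, 2 h at 37 °C; luminescence read.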

A short description of test [10]: AP1 Signaling Pathway (AID 357).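 Further: ME-180 reporter cells stimulated with EGF at its EC50 level; on the % scale 0 is the no-effect control and ±100 the full control effect.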 An outline of the steps: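 AP-1-bla ME-180 cells, Opti-MEM + 0.5% dialyzed FBS, plated overnight 37 °C. Cpd titration + EC50 EGF, 5 h 37 °C. CCF4 2.5 h RT; ex 405, em 460/530 ratio → %activity, AC50.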
In test [11] the target is Cytochrome P450 3A4 (Homo sapiens) (UniProt P08684). The test can be described thus: qHTS Assay for Activators of Cytochrome P450 3A4 (AID 885; active means well fitted curve in the direction sought with a large enough effect; an effect the other way counts as inactive or inconclusive; further: nearly all actives have a fitted effect of over 65% in size). An outline of the steps:
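Activators are scored by enhanced luminescence from CYP3A4 conversion of luciferin-PPXE (25uM, equal to KM) to luciferin, after 60 min at RT with an NADPH-regenerating system.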

For test [12] the target is unchanged. Nature of the test: qHTS Assay for Inhibitors and Substrates of Cytochrome P450 3A4 (AID 884; active means well fitted curve in the direction sought with a large enough effect; an effect the other way counts as inactive or inconclusive; further: potency means the concentration at half of the fitted maximal effect; nearly all actives have a fitted effect of over 50% in size). An outline of the steps:
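Luminescent readout of luciferin produced by CYP3A4 (20 nM) dealkylation of Luciferin-PPXE, 25 uM (its KM). NADPH-driven reaction ran 60 min at RT after 10 min compound preincubation; data scaled to 57 uM ketoconazole as 100% inhibition.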

[13] abbreviates: measured here: cell count channel max response.
[14] abbreviates: measured here: lipid channel max response.

Values joined by “and” are separate entries in the source; they are usually repeats but may differ in a detail not shown here. Identical values can stand only once. Results filed as inconclusive are left out. Active and inactive are the calls of the source. Unless noted, the call rests on the fitted dose curve; in most records, active means well fitted curve in either direction with a large enough effect (not every such curve was filed as active); inconclusive means small, poorly fitted or top-dose-only effect, or another doubt; inactive means flat fitted curve, though single readings scatter.

Sequence of Cytochrome P450 1A2 (Homo sapiens) (P05177 whole entry, looked up): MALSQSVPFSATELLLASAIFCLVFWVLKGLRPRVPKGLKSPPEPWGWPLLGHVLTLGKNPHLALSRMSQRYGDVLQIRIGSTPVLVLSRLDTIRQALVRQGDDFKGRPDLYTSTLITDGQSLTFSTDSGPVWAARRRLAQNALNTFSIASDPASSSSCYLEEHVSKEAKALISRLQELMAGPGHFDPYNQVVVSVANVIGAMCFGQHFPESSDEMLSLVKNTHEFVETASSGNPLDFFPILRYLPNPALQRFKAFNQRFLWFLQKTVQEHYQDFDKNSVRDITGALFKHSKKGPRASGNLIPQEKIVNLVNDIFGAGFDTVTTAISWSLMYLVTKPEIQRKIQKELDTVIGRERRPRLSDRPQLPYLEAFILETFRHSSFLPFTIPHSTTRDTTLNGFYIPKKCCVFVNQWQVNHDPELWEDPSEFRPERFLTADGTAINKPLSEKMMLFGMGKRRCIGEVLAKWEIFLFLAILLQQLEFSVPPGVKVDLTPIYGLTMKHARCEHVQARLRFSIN
Sequence of Cytochrome P450 3A4 (Homo sapiens) (P08684 whole entry, looked up): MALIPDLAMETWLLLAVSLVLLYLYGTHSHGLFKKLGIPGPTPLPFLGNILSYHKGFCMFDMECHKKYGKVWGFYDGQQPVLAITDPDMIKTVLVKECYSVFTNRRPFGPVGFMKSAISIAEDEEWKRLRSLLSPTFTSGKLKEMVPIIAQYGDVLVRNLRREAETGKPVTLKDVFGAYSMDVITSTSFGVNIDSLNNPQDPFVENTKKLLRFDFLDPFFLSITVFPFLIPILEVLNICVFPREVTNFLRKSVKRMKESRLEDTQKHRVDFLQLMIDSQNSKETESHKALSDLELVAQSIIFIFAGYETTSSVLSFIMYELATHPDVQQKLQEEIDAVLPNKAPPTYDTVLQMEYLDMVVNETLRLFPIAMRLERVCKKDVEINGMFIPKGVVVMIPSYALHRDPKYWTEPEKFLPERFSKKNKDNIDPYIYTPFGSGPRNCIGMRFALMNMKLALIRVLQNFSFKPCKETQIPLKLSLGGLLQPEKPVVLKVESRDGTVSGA
Sequence of 3',5'-cyclic-AMP phosphodiesterase 4B (Homo sapiens) (Q07343 whole entry, looked up): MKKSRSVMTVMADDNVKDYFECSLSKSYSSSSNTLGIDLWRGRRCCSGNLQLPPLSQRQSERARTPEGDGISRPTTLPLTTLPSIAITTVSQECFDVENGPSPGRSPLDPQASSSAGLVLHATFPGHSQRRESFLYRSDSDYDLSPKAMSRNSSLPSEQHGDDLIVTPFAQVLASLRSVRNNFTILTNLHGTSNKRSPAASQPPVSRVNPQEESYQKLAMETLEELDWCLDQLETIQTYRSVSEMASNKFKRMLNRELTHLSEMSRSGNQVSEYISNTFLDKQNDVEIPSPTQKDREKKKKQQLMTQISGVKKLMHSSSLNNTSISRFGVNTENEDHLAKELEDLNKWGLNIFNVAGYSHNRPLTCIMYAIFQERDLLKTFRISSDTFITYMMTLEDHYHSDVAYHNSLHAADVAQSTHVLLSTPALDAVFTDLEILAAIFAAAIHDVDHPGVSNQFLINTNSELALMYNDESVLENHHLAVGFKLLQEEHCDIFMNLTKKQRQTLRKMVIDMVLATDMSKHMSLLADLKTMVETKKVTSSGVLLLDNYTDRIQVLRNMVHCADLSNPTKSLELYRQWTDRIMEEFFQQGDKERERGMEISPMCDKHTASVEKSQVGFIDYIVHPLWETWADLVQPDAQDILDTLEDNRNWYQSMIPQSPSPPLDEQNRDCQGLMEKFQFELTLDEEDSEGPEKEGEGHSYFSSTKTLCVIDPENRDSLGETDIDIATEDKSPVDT
Sequence of Ubiquitin carboxyl-terminal hydrolase 1 (Homo sapiens) (O94782 whole entry, looked up): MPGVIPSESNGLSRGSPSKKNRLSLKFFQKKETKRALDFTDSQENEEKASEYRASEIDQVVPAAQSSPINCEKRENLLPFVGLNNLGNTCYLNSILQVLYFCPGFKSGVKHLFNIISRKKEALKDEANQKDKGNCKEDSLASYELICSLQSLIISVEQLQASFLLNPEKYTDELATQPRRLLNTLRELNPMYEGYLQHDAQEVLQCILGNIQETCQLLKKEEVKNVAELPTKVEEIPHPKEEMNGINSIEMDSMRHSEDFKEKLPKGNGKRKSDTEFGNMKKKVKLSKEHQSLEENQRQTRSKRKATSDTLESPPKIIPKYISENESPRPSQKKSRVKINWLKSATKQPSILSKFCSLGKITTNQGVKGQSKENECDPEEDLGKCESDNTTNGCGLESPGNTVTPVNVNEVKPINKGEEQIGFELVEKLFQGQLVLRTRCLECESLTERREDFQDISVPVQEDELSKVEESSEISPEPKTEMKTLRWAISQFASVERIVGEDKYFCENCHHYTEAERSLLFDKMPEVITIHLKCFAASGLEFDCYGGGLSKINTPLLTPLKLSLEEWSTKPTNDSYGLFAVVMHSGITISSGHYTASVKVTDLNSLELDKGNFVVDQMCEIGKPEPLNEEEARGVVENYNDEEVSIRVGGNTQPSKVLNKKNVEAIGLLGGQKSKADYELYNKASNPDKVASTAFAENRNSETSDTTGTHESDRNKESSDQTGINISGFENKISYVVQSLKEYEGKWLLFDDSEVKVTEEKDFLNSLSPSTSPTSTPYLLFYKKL

As to `COc1ccc(C(=O)OC2C[C@H]3CC[C@@H](C2)N3C)cc1OC` (stereo partly specified), the Potency entry in [1], in test [6] and in [8] was “inactive” throughout. Also, the activity change, negative = inhibition in test [2] is -18.9% (inactive); in test [7] it was 0.262% (inactive). Further, the result in test [3] and in [5] was inactive. Further, the Potency in test [4] was > 20.6 µM (inactive). The values for the max response in test [7] (setting [13]) and in test [7] (setting [14]) were -3.69% and -3.27%, respectively.

For `C[C@H]1CC[C@@]2(NC1)O[C@@H]1C[C@H]3[C@@H]4CC=C5C[C@@H](O)CC[C@]5(C)[C@@H]4CC[C@]3(C)[C@@H]1[C@@H]2C`, the Potency entry in test [1], in [6] and in test [8] was “inactive” throughout. In addition, the values for the activity change, negative = inhibition in test [2] and in [7] were 7.82% (inactive) and -1.61% (inactive), respectively. The outcome in [3] and in [5] was inactive. Besides, the Potency in test [4] and in [9] was > 20.6 µM (inactive) in each case. Besides, the max response in [7] (setting [13]) is 0.522%; in [7] (setting [14]), -7.85%.

With `C[C@H]1CC[C@@H]2[C@@H](C)C(=O)O[C@H]3O[C@@]4(C)CC[C@H]1[C@@]32OO4`, the call in test [10], in [3] and in [5] was inactive. The activity change, negative = inhibition was -0.23% (inactive) in test [2] and -3.8% (inactive) in test [7]. Further, the Potency in test [4] and in test [9] was > 20.6 µM (inactive) each time. The Potency entry in test [6] and in test [8] was “inactive” each time. Also, the values for the max response in test [7] (setting [13]) and in test [7] (setting [14]) were -10.2% and -15%, respectively.

On to `CN1C[C@H](CO)C=C2c3cccc4[nH]cc(c34)C[C@@H]21`, for which the result in test [10], in test [3] and in test [5] was inactive. The Potency in test [4] is > 20.6 µM (inactive); in [9] it was > 20.6 µM (inactive); in test [8], 31.6 µM (active). The Potency result in test [6] and in [11] was “inactive” each time. Also, the activity change, negative = inhibition in test [7] was 0.712% (inactive). The results for the max response in test [7] (setting [13]) and in test [7] (setting [14]) were -6.66% and -5.9%, respectively.

On to `O=C(NCNC(=O)N[C@H]1C(=O)NC(=O)N1CO)N[C@H]1C(=O)NC(=O)N1CO`, for which the molecule was called inactive in [10], in test [3] and in test [5]. The activity change, negative = inhibition is -14% (inactive) in test [2] and -1.29% (inactive) in test [7]. Moreover, the Potency in test [4] and in test [9] was > 20.6 µM (inactive) each time. For the same molecule, the Potency entry in test [6] and in [8] was “inactive” each time. Further, the max response in [7] (setting [13]) is -9.3%; in test [7] (setting [14]) it was -8.35%.

For the molecule `C[C@@]12CC[C@H](O)C[C@@H]1CC[C@H]1[C@H]2CC[C@@]2(C)[C@@H](C3=CC(=O)OC3)CC[C@]12O`, the Potency entry in test [1] and in [11] was “inactive” in each case. For the same molecule, the values for the activity change, negative = inhibition in test [2] and in [7] were -74.9% (active) and -3.39% (inactive), respectively. Besides, the call in test [3] and in test [5] was inactive. Also, the Potency in [4] and in test [9] was > 20.6 µM (inactive) in each case. Also, the results for the max response in test [7] (setting [13]) and in test [7] (setting [14]) were -2.15% and -7.35%, respectively.

As to `CN1Cc2c(ccc3c2OCO3)[C@@H]2[C@@H](O)Cc3cc4c(cc3[C@@H]21)OCO4`, the result in test [10] and in [3] was inactive. The Potency in test [1] is 2.51 µM (active) and 794 nM (active); in test [4] it was > 20.6 µM (inactive) and > 46 µM (inactive); in test [9], > 20.6 µM (inactive) and > 46 µM (inactive); in test [12], 5.01 µM (active). Moreover, the Potency entry in test [6], in test [11] and in test [8] was “inactive” in each case. The activity change, negative = inhibition in test [7] is 0.247% (inactive). Also, the max response in test [7] (setting [13]) was 0.16%; in test [7] (setting [14]) it was -1.15%.
